The results in this text go back to PubChem BioAssay (Tox21).

Test [1] can be described thus: qHTS assay to test for compound auto fluorescence at 535 nm (green) in HEK293 cells (AID 720680). For orientation: Quantitative high-throughput screening tests each substance at several concentrations.
A short description of test [2]: qHTS assay to test for compound auto fluorescence at 460 nm (blue) in HEK293 cell free culture (AID 720681). In short, it runs like this: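 Compounds were added to cell-free DMEM with 10% FBS and fluorescence read directly. The blue channel used 405 nm excitation and 460 nm emission, with triamterene as the reference fluorophore.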
A short description of test [3]: qHTS assay to test for compound auto fluorescence at 535 nm (green) in HEK293 cell free culture (AID 720682). In short, it runs like this:
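Steps: dispense DMEM/10% FBS into empty wells; pin in compound or DMSO; measure fluorescence at 485/535 nm. Values are fluorescein equivalents.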

The nature of test [4]: qHTS assay to test for compound auto fluorescence at 590 nm (red) in HEK293 cell free culture (AID 720683). In short, it runs like this: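 Cell-free wells of DMEM with 10% FBS received compound, and intrinsic fluorescence was read at excitation/emission 540/590 nm. Values expressed as equivalence to Rose Bengal sodium.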
The nature of test [5]: qHTS assay to test for compound auto fluorescence at 590 nm (red) in HepG2 cell free culture (AID 720684). In short, it runs like this: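 Compound was pinned into wells holding MEM with 10% FBS and no cells, and red fluorescence was read at Ex/Em 540/590 nm. Signal is expressed as auto fluorescence equivalency relative to Rose Bengal sodium.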
Test [6] can be described thus: qHTS assay to test for compound auto fluorescence at 535 nm (green) in HepG2 cell free culture (AID 720686).
Test [7] is described as follows: qHTS assay to test for compound auto fluorescence at 460 nm (blue) in HepG2 cells (AID 720687). In short, it runs like this:
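HepG2 cells in MEM with 10% FBS, attached overnight at 37 C, were exposed to compound or DMSO for 1 hr at 37 C, 5% CO2. Blue fluorescence was read at 405/460 nm, with triamterene as reference fluorophore.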

Test [8] in a line: qHTS assay to identify small molecule antagonists of the glucocorticoid receptor (GR) signaling pathway - cell viability counter screen (AID 720693). Further: nearly all actives have a fitted effect of over 55% in size.
Test [9] can be described thus: qHTS assay for identifying genotoxic compounds that show differential cytotoxicity against isogenic chicken DT40 cell lines with known DNA damage response pathways - wild type cell line (AID 743012). Further: nearly all actives have a fitted effect of over 60% in size. Further: potency means the concentration at half of the fitted maximal effect. In short, it runs like this:
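Wild-type DT40 cells (300/well) exposed to compounds for 40 hours at 37 C/5% CO2. Viability read by CellTiter-Glo luminescence after 30 min at room temperature.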

Test [10] in a line: qHTS assay for identifying genotoxic compounds that show differential cytotoxicity against isogenic chicken DT40 cell lines with known DNA damage response pathways - Rev3 mutant cell line (AID 743014). Further: nearly all actives have a fitted effect of over 55% in size. Further: potency means the concentration at half of the fitted maximal effect.
Test [11] is described as follows: qHTS assay for identifying genotoxic compounds that show differential cytotoxicity against isogenic chicken DT40 cell lines with known DNA damage response pathways - Rad54/Ku70 mutant cell line (AID 743015). Further: nearly all actives have a fitted effect of over 60% in size. Further: potency means the concentration at half of the fitted maximal effect.
Test [12] is described as follows: qHTS assay to identify small molecule antagonists of the androgen receptor (AR) signaling pathway - cell viability counter screen (AID 743033; further: nearly all actives have a fitted effect of over 45% in size).
A short description of test [13]: qHTS assay to identify small molecule antagonists of the androgen receptor (AR) signaling pathway using the MDA cell line - cell viability counter screen (AID 743041; further: nearly all actives have a fitted effect of over 45% in size). Summed up:
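MDA-kb2 AR-luc cells (MMTV-luciferase, AR/GR responsive) treated with compounds plus R1881 agonist for 16 h at 37C. CellTiter-Fluor added at 15.5 h; fluorescence read after 30 min in the same wells.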

In test [14] the target is Glucocorticoid receptor (Homo sapiens) (UniProt P04150). In words: qHTS assay to identify small molecule agonists of the glucocorticoid receptor (GR) signaling pathway (AID 720691; active means well fitted activation curve with a large enough effect in the signal ratio in the repeat runs, not every such curve was filed as active; the % refers to the signal ratio). In short, it runs like this:
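GR-bla HeLa cells carrying a GRE-driven beta-lactamase reporter, exposed to compounds for 18 h at 37 C. Reporter activation read as fluorescence after 2 h with LiveBLAzer B/G FRET substrate at room temperature.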

Test [15] has the same target. Kind of test: qHTS assay to identify small molecule antagonists of the glucocorticoid receptor (GR) signaling pathway (AID 720692; active means well fitted inhibition curve with a large enough effect in the signal ratio in the repeat runs, not every such curve was filed as active; the % refers to the signal ratio; further: potency means the concentration at half of the fitted maximal effect). In short, it runs like this: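 GR-bla HeLa cells carrying a GRE-driven beta-lactamase reporter received compound after 4 h plating, then dexamethasone (5 nM final). After 18 h at 37C, the FRET substrate was loaded for 2 h at room temperature and fluorescence read.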

The target of test [16] is Androgen receptor (Homo sapiens) (UniProt P10275). Kind of test: qHTS assay to identify small molecule antagonists of the androgen receptor (AR) signaling pathway (AID 743035; active means well fitted inhibition curve with a large enough effect in the signal ratio in the repeat runs, not every such curve was filed as active; the % refers to the signal ratio). Summed up: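 HEK293 cells stably carrying UAS-beta-lactamase reporter, 2,000/well, given compounds plus R1881 agonist and incubated 16 h at 37C. LiveBLAzer B/G FRET substrate then added for 2 h at room temperature before fluorescence reading.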

Test [17] has the same target. In words: qHTS assay to identify small molecule agonists of the androgen receptor (AR) signaling pathway (AID 743036; active means well fitted activation curve with a large enough effect in the signal ratio in the repeat runs, with a control signal flat, not every such curve was filed as active; the % refers to the signal ratio). In short, it runs like this: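 Reporter line: GeneBLAzer AR-UAS-bla-GripTite (HEK293). Steps: plate cells, 4 h rest, add compounds, 16 h at 37C, add LiveBLAzer B/G substrate, 2 h at RT, read fluorescence.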
Test [18] shares this target. In words: qHTS assay to identify small molecule agonists of the androgen receptor (AR) signaling pathway using the MDA cell line (AID 743040; further: nearly all actives have a fitted effect of over 20% in size). Summed up: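 MDA-kb2 breast carcinoma cells carrying MMTV-luciferase (responsive to AR and GR), plated 5 h then treated 16 h with compounds at 37C, 0% CO2. Read-out was ONE-Glo luminescence after 30 min at room temperature.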

The target is the same in test [19]. In words: qHTS assay to identify small molecule antagonists of the androgen receptor (AR) signaling pathway using the MDA cell line (AID 743042; further: nearly all actives have a fitted effect of over 55% in size). In short, it runs like this: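 MDA-kb2 breast carcinoma cells carrying MMTV-luciferase (AR/GR responsive) were co-treated with compounds and the agonist R1881 for 16 h at 37C. Inhibition read as ONE-Glo luminescence; CellTiter-Fluor fluorescence measured in parallel for cytotoxicity.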

Unmarked numbers belong to inactive results. Results filed as inconclusive are left out. The source made the active and inactive calls. Unless noted, the call rests on the fitted dose curve; in most records, active means well fitted curve in the direction sought with a large enough effect in the repeat runs; inconclusive means weak or mixed curves; inactive means no such curve, though single readings can be large; an effect the other way counts as inactive or inconclusive.

Glucocorticoid receptor (Homo sapiens), sequence (P04150 whole entry, looked up): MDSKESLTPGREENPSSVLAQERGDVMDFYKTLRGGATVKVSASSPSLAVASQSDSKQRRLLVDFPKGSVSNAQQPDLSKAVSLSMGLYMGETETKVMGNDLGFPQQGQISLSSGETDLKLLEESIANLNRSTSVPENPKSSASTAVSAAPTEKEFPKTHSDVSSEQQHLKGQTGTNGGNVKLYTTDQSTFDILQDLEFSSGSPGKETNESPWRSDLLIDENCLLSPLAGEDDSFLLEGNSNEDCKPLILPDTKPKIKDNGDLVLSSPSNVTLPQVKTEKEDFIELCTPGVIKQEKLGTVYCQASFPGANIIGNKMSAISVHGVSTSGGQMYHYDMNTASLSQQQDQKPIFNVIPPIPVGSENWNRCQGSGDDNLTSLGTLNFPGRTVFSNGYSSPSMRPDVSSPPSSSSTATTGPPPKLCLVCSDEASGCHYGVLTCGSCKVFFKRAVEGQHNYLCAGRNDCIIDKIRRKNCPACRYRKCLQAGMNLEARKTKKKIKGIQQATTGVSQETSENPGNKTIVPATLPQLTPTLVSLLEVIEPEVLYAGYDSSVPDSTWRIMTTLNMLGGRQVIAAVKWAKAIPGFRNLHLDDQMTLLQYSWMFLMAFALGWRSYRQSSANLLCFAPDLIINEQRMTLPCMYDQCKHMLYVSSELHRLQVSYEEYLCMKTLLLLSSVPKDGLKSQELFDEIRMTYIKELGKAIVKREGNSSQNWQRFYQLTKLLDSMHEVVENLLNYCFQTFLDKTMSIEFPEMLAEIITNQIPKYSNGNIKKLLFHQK
Androgen receptor (Homo sapiens), sequence (P10275 whole entry, looked up): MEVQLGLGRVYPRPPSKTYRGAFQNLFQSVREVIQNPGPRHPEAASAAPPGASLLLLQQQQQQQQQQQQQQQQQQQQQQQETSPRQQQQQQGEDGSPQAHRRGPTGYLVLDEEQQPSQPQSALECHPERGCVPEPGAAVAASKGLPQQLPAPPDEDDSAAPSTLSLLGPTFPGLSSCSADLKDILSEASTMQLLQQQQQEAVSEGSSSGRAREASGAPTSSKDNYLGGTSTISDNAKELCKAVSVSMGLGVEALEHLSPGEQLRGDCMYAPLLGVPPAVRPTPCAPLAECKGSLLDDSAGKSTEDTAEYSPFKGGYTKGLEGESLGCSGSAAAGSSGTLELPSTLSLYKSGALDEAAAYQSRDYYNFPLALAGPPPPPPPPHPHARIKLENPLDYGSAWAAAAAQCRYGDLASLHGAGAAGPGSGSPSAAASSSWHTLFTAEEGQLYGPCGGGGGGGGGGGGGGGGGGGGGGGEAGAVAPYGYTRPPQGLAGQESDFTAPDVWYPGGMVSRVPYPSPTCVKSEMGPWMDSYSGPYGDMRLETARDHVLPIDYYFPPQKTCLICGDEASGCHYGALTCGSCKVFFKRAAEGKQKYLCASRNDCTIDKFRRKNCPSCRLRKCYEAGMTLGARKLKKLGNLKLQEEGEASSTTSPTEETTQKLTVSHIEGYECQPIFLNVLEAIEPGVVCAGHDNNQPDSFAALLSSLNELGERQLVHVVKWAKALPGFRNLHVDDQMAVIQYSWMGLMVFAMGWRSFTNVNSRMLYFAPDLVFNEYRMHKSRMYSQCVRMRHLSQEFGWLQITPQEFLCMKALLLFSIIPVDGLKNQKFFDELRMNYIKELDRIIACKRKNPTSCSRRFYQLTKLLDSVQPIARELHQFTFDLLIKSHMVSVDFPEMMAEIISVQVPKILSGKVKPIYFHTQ

As to `CCOC(=O)c1ccc(I)cc1`, the call in test [1], in test [3], in [4], in [5] and in [6] was inactive. Besides, the Potency result in test [2], in [7], in test [8], in [9], in [10] and in test [11] was “inactive” each time. For the same molecule, the Potency result in test [12] and in test [13] was “inactive” in each case.

`CC(=O)[C@H]1[C@H](C#N)C[C@H]2[C@@H]3CC=C4C[C@@H](O)CC[C@]4(C)[C@H]3CC[C@@]21C`: the call in test [1], in [3], in test [4], in test [5] and in test [6] was inactive. Moreover, the Potency entry in test [2], in [7], in test [14], in test [8], in [12] and in test [13] was “inactive” throughout. Further, the Potency is 10.6 µM (active) in [15], 37.1 µM (active) in test [9] and 37.1 µM (active) in test [10].

`O=[N+]([O-])c1ccc(Nc2ccc(Nc3ccccc3)c(S(=O)(=O)O)c2)c([N+](=O)[O-])c1`: the molecule was classed as inactive in [1], in [3], in test [4], in [5] and in [6]. Besides, the Potency result in [2], in test [7], in test [14], in test [8], in test [9] and in [10] was “inactive” each time. Moreover, the Potency result in [11], in test [12] and in test [13] was “inactive” throughout.

Regarding `CCCCCC[C@@H](O)C/C=C\CCCCCCCC(=O)OCC(O)CO` (some centres not stated), the result in test [1], in test [3], in [4], in test [5], in [6] and in test [17] was inactive. Besides, the result in test [18] was inactive. In addition, the Potency result in test [2], in test [7], in test [14], in [8], in test [9] and in test [11] was “inactive” each time. The Potency entry in test [12], in [16], in test [13] and in [19] was “inactive” each time.

On to `CCC(C)COC(=O)CC(C)C` (configuration not stated), for which the molecule was classed as inactive in [1], in test [3], in test [4], in test [5] and in test [6]. For the same molecule, the Potency result in test [2], in test [7] and in [13] was “inactive” throughout. The Potency in [9] is 68.6 µM (active); in [10], 61.1 µM (active); in test [11], 61.1 µM (active).

`C=CC(=O)OCC1CC2CC1C1CCC(COC(=O)C=C)C21` (configuration not stated): the result in test [1], in test [3], in test [4], in test [5] and in [6] was inactive. Also, the Potency entry in [2] and in [7] was “inactive” in each case. In addition, the values for the Potency in [10] and in test [11] were 24.3 µM (active) and 19.3 µM (active), respectively.

On to `CCOC(C)=O`, for which the molecule was classed as inactive in test [1], in [3], in test [4], in [5] and in test [6]. In addition, the Potency result in test [2], in [7], in [14], in test [15], in test [8] and in test [9] was “inactive” each time. Further, the Potency entry in test [10], in [11], in [12] and in test [13] was “inactive” each time.

Regarding `CC(CCC(=O)O)C(=O)O` (configuration not stated), the result in test [1], in test [3], in [4], in test [5] and in test [6] was inactive. For the same molecule, the Potency result in test [2], in test [7], in [14], in [15], in test [9] and in test [10] was “inactive” throughout. Further, the Potency entry in test [11], in [12] and in test [13] was “inactive” in each case.
